# Data published in the supplement of paper PMC12669032.
# A number with no mark means an inactive call.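 How the source made its calls: active = AUC reduced over 20% with Padj below 0.05 in at least 2 of 3 replicates; inactive = otherwise.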
# How the values were obtained:
# Test in all cases: growth AUC relative to DMSO control (median of replicates) (fraction); higher = more growth (less inhibition), active = hit call of the paper
# Details in all cases: 20 µM; 24 h
# [1] = tested on: Coprococcus comes
# Outline: (§1)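 Three biological replicates, each grown on a separate day, were combined as a median for every value. In each, a gut bacterial monoculture in mGAM started at OD600 0.05 and grew anaerobically at 37 °C with 20 µM compound (1% DMSO), with OD600 read hourly over 24 h. Area under the growth curve was normalised against the plate median of solvent-only wells, or against row and column medians on the industrial chemical plate, after the minimum OD was set to 0.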
# [2] = tested on: Escherichia coli ED1a
# Outline: as §1
# [3] = tested on: Escherichia coli IAI1
# Outline: as §1
# [4] = tested on: Eubacterium rectale
# Outline: as §1
# [5] = tested on: Fusobacterium nucleatum subsp. animalis
# Outline: as §1
# [6] = tested on: Lactobacillus gasseri
# Outline: as §1
# [7] = tested on: Lactobacillus paracasei
# Outline: as §1
# [8] = tested on: Odoribacter splanchnicus
# Outline: as §1
# [9] = tested on: Parabacteroides distasonis
# Outline: as §1
# [10] = tested on: Parabacteroides merdae
# Outline: as §1
# [11] = tested on: Roseburia intestinalis
# Outline: as §1
# [12] = tested on: Streptococcus salivarius
# Outline: as §1
Structure (SMILES),growth AUC [1],growth AUC [2],growth AUC [3],growth AUC [4],growth AUC [5],growth AUC [6],growth AUC [7],growth AUC [8],growth AUC [9],growth AUC [10],growth AUC [11],growth AUC [12]
CCCN(CCC)C(=O)SCC,0.969,0.967,1.01,0.944,0.893,1.03,1.02,1,1.03,0.984,0.948,1
Cc1nn(C)c(F)c1C(=O)Nc1ccccc1C(C)CC(C)C (centres undefined),0.985,1.02,1.01,0.932,0.977,1.03,0.97,0.899,0.96,0.946,0.963,1.02
c1ccc2c(c1)ccc1ccccc12,0.965,1.01,1.01,1.01,0.985,0.994,0.999,1.01,1.04,1.01,0.993,0.997
CC(C)N(C(=O)CS(=O)CC(=O)O)c1ccc(F)cc1 (centres undefined),0.957,1,0.941,0.829,0.969,1.01,0.97,1.06,1.08,0.977,1.03,0.948
Cc1c(Br)c2ccc(F)cc2n1S(=O)(=O)c1ncn(S(=O)(=O)N(C)C)n1,1.03,0.999,1.11,0.989,1.08,1.04,0.981,0.957,0.861,0.949,1.06,1.06
CCOC(=O)/C(Cl)=C/c1cc(N2C(=O)C3=C(CCCC3)C2=O)ccc1Cl,0.97,1,1.02,0.951,0.954,1.1,0.473,1.1,0.971,0.948,0.981,0.96
NC1=C(Cl)C(=O)c2ccccc2C1=O,1,0.896,0.804,1.19,1.25,0.863,0.995,0.876,0.528 (active),0.88,0.963,1
COc1ccc(Cl)c(Cl)c1Cl,0.994,0.983,1.02,0.966,0.982,1.01,0.993,1.01,1.04,0.961,0.999,1.06
N#Cc1ccccc1NC(=O)c1snc(Cl)c1Cl,0.967,0.993,0.995,1.04,1.09,1,1.01,1.01,1,1.02,0.992,0.991
CC(C)NS(=O)(=O)NC(=O)c1cc(NC(N)=O)c(F)cc1Cl,0.928,1.01,0.971,1.01,1,0.907,1.1,0.976,1.02,0.98,0.981,0.887
CCNc1nc(NC(C)(C)C)nc(OC)n1,1.03,1.04,1.03,1.06,1.01,1.03,1.01,1.07,1.07,0.99,1.05,1
CCCCCCCCOC(=O)COc1cc(Cl)c(Cl)cc1Cl,0.946,1.02,1.01,0.995,1.02,0.977,1.11,1.08,1.03,1.01,0.953,0.875
C[C@@]1(c2ccccc2)NC(=O)N(Nc2ccccc2)C1=O,1.03,1.02,1.01,0.948,1,1.05,0.955,0.993,1.02,0.996,0.958,1.02
CCc1nc2ncnn2c(N)c1CCCCCC(=O)O.Cl,1.03,1.02,1.04,1.11,1.14,1.08,0.977,1.04,0.99,1.06,0.955,1.02
CCNc1nc(N)[nH]c(=O)n1,1.02,0.991,1,0.995,0.953,1.01,1.02,1.01,1.04,0.995,1.06,0.978
CN(C)C(=O)Nc1ccc(Cl)c(Cl)c1,1.02,0.985,0.963,0.978,1.02,0.968,0.971,0.888,1.09,0.907,1.03,1.01
COC(=O)CSc1cc(N=c2sc(=O)n3n2CCCC3)c(F)cc1Cl,0.999,1.02,0.963,1.12,1.03,0.862,0.974,1.01,0.796,0.967,0.971,0.946
c1ccc2[nH]c(-c3cscn3)nc2c1,0.96,1.01,0.989,0.878,0.97,1,0.991,0.962,0.974,0.972,0.998,0.937
c1ccc2c(c1)-c1cccc3c1c-2cc1ccccc13,1.01,0.985,1.01,1.03,1.08,1.02,0.998,1.07,1.31,1.05,0.998,1.03
[O-][n+]1nc(-n2ccnc2)nc2ccc(Cl)cc21,1.04,0.95,0.956,1.12,1.06,0.831,1.01,1.03,0.897,1.02,0.984,1
COc1cc(Cl)ccc1Oc1ccc(Cl)cc1Cl,0.938,0.996,1,0.99,0.851,1,1.16,0.947,0.988,0.929,0.991,1.05
CC(C)([CH2][Sn]([CH2]C(C)(C)c1ccccc1)([CH2]C(C)(C)c1ccccc1)[O][Sn]([CH2]C(C)(C)c1ccccc1)([CH2]C(C)(C)c1ccccc1)[CH2]C(C)(C)c1ccccc1)c1ccccc1,0.98,0.999,0.978,0.998,1.03,0.963,0.988,1.06,1.04,0.954,1.02,0.972
Cc1ccc(C)c(O)c1,0.988,0.996,1.01,0.958,0.988,1.02,0.953,1,0.991,1.03,0.996,1.09
C=C1C[C@]23C[C@@]1(O)CC[C@H]2[C@@]12C=C[C@H](O)[C@@](C)(C(=O)O1)[C@H]2[C@@H]3C(=O)O,0.975,0.982,1.01,1.14,0.967,0.921,0.94,0.779,0.778,0.995,0.881,0.904

Structure (SMILES),growth AUC [1],growth AUC [2],growth AUC [3],growth AUC [4],growth AUC [5],growth AUC [6],growth AUC [7],growth AUC [8],growth AUC [9],growth AUC [10],growth AUC [11],growth AUC [12]
COC(=O)C(C)Oc1ccc(Cl)cc1C (centres undefined),1.04,0.991,1,0.997,1.03,1.06,1.01,1.02,1.02,1.05,1.04,0.988
CC(C)CCCCCCc1ccc(O)cc1,1.01,1.02,1.01,0.879,1.16,0.948,1.03,1.05,1.02,0.968,0.958,0.965
CSc1nc(NC2CC2)nc(NC(C)(C)C)n1,0.981,1.03,1.03,0.974,1.06,1.05,0.987,1.11,1.02,0.991,0.981,1
CS(=O)(=O)c1ccc(C(=O)O)c(N)c1,1.05,1.02,1.01,1.05,1.08,1.13,1,1.02,1.04,1.01,1.07,1.03
CC(C)(C)Nc1nc(N)nc(Cl)n1,0.999,1.03,0.998,0.979,1,0.974,0.987,0.995,1.02,0.97,1.01,0.975
O=c1cc(Cl)[nH]nc1-c1ccccc1,0.973,0.956,0.954,0.939,0.995,0.992,0.748,1.02,1.02,0.982,0.977,1.03
Cc1nn(C)c(Oc2ccccc2)c1/C=N/OCc1ccc(C(=O)OC(C)(C)C)cc1,0.996,0.984,0.991,0.907,0.973,0.901,1.01,1.01,1.03,0.925,0.924,0.993
CC(C)OC(=O)c1cc(C(=O)OC(C)C)cc([N+](=O)[O-])c1,0.97,0.998,0.988,0.972,0.98,0.968,0.964,1.06,0.963,0.921,0.974,0.992
COC1CCC2(CC1)NC(=O)C(c1cc(C)ccc1C)C2O (centres undefined),1.04,1.03,1.03,1.11,1.16,0.99,1.03,1.01,1.07,1.02,0.974,1.04
C[S+](C)CCC(=O)O.[Cl-],0.97,0.985,1.01,0.923,0.939,1.08,1.01,0.979,0.959,1.02,1.01,0.994
O=C(O)Cc1cccc2ccccc12,0.941,0.959,0.991,1.02,1.01,0.949,1.02,0.953,0.987,1.01,1.04,0.99
C=CCOC(Cn1ccnc1)c1ccc(Cl)cc1Cl (centres undefined),0.0723 (active),0.986,0.967,0.0607 (active),0.938,0.851,0.969,0.882,0.847,0.919,0.767 (active),0.915
COc1ccc(NC(=O)N(C)C)cc1Cl,1.03,0.981,0.957,1.01,0.973,0.916,1.02,1.1,0.99,0.916,0.925,0.927
CCSC(=O)COc1ccc(Cl)cc1C,0.981,0.973,0.986,1.03,1,0.874,1.08,0.901,1.05,0.992,0.969,0.915
CCOC(=O)Cc1[nH]nc2ccc(Cl)cc12,0.976,1.02,1,1.03,1.08,1.02,0.917,1.08,0.983,1.03,1.14,1
COC(=O)c1ccc(CNS(C)(=O)=O)cc1S(=O)(=O)NC(=O)Nc1nc(OC)cc(OC)n1,1.04,1.02,1.01,1.01,0.977,0.961,0.925,1.07,1.03,1.02,0.973,1.07
S=C([S-])NCCNC(=S)[S-].S=C([S-])NCCNC(=S)[S-].[Mn+2].[Zn+2],0.99,0.996,1.03,1.22,1.06,1.03,1.08,0.967,1.01,1.01,0.999,1.03
CCCCN(C)C(=O)Nc1ccc(Cl)c(Cl)c1,1.04,1.01,1,1.04,1.01,0.965,0.98,0.901,0.816,0.932,0.956,0.971
CC(C)c1nn(C(=O)NC(C)(C)C)c(=O)n1N,1.02,1.02,1.02,0.971,0.994,1.07,1.02,1,1,1.02,1.02,1.01
Cc1cc(N(C)C)nc(Cl)n1,0.97,1.02,0.992,1.06,1.11,0.947,0.99,0.998,1.03,0.998,1.01,1.04
Br[C@@H]1CC[C@H](Br)[C@H](Br)CC[C@@H](Br)[C@@H](Br)CC[C@H]1Br,1.05,0.985,1,0.773 (active),0.974,0.789,0.976,1.08,0.232 (active),0.351 (active),0.962,0.868
COC(=O)c1c(Cl)nn(C)c1S(=O)(=O)NC(=O)Nc1nc(OC)cc(OC)n1,1,1.01,1.01,1,1.09,0.882,1.03,0.999,1.01,0.99,1.04,1.05
O=C1NC(=O)c2ccccc21,1.02,1.02,1.02,0.984,1.05,1.06,1.04,0.89,1.02,1.02,1.11,1
